Screens deposited in PubChem BioAssay by Broad Institute.
CaV13 FRET inh = Disruptors of the CACNA1D IQ motif to Ca2+-dependent inactivation inhibitor domain association, primary screening, Förster resonance energy transfer in intact living … | HEK cells, CFP/YFP FRET ICDI-IQ, plate reader, 10 min; percent FRET-ratio fall versus neutral wells | inhibition, % at 12.3 µM | 340,000 compounds, 0.098% hits | AID 743397;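 active = mean replicate inhibition of at least 30% and at least 1% of replicates passing that level; inconclusive = only one of the two criteria is met; inactive = neither criterion is met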
ERAP1 inh = human ERAP1 aminopeptidase inhibitors, primary screen, biochemical, single point, plate reader; Endoplasmic reticulum aminopeptidase 1 (Homo sapiens), Q9NZ08; recombinant ERAP1, Leu-AMC fluorescence, 60 min; inhibition, % at 10.7 µM; 340,000 compounds, 0.15% hits; AID 652197, 2013;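 active = mean replicate inhibition of at least 30%, or all replicates individually reaching that 30% level; inactive = mean below 30% and not every replicate reaching it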
DENV2 CPE rescue = inhibitors of DENV2 cytopathic effect, primary screen, cell-based, plate reader, single concentration; CPE inhibition, % at 9.99 µM; 350,000 compounds, 1.7% hits; DENV2-infected cells, cytopathic effect rescue; in the data active = CPE inhibition above about 20%, passing the limit was not always enough; inconclusive = no clear call, values can overlap the other calls; tested in BHK-21 cells
GSIS activator = GLuc luminescence reporter in INS-1E cells, primary screen for activators of glucose-dependent secretion of insulin; INS-1E GLuc reporter insulin secretion, 2-3 h; activation, % at 16.6 µM; 370,000 compounds, 0.61% hits; AID 743287, 2014;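 active = lowest replicate activation of at least 40%, so every replicate reaches that level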
PGC1a acetyl inh = inhibitors of PGC1a acetylation signal, primary screen, cell-based, U2OS, AlphaScreen, inhibitor mode | inhibition, % at 15.6 µM | 350,000 compounds, 0.17% hits | AlphaScreen anti-acetyl-lysine; with virally co-expressed GCN5 acetyltransferase;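 active = every replicate shows inhibition of at least 40%; inconclusive = mean inhibition at least 40% but some replicate below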
rRNA inh HTS = reduced GFP signal of wild-type E. coli, primary screen, bacterial rRNA inhibitor project, GFP/RFP fluorescence, OD600, single point | E. coli WT GFP vs humanized-ribosome RFP mutants, 24 h; hits give low values; DMSO median 0, no signal -100 | 350,000 compounds, 1.6% hits | AID 720706, 2013 | GFP signal change (wild-type ribosome), % (test concentration not listed);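 active = significant combined selectivity score with lowered wild-type GFP, culture density cut under 30%, mutant RFP and density less affected; inactive = any of these conditions unmet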
A number is an active result; i = inactive; ? = inconclusive; nt = no result given; ! = a repeat was not active. Sampled rows, rich in hits. Any-hit rate of the full collection: about 3.2%.

SMILES | CaV13 FRET inh | ERAP1 inh | DENV2 CPE rescue | GSIS activator | PGC1a acetyl inh | rRNA inh HTS
COCC(=O)Nc1ccc2c(c1)[C@H]1C[C@@H](CC(=O)NC3CCCCC3)O[C@H](CO)[C@H]1O2 | nt | i | 33 | i | i | i
COc1cc(NC(=O)Cn2nc(C(F)(F)F)c(Br)c2C)cc([N+](=O)[O-])c1 | i | i | i | i | nt | -15
Cc1nc2c(-c3ccc(F)cc3)cnn2c2c1CCC2 | i | i | i | 44 | nt | i
COc1cccc(CNc2ccc([N+](=O)[O-])cc2Cl)c1O | i | i | i | i | nt | -50
COc1ccc2c3c([nH]c2c1)[C@@H](CO)NCC31CCN(Cc2ccc(F)cc2)CC1 | nt | nt | 24 | i | i | i
C[C@@H]1CN([C@H](C)CO)C(=O)Cc2cc(NC(=O)Nc3ccccc3)ccc2O[C@@H]1CN(C)C(=O)Nc1ccc(F)cc1 | nt | i | i | i | i | i
COc1cccc(/C=N/NC(=S)Nc2cccc(S(=O)(=O)N(C)C)c2)c1 | i | i | i | i | i | -18
C[C@@H]1CCCCO[C@H](CN(C)S(C)(=O)=O)[C@@H](C)CN([C@@H](C)CO)C(=O)c2cc(NC(=O)c3ccncc3)ccc2O1 | nt | nt | ? | i | i | i
Cc1noc(C)c1NC(=O)Nc1ccc2c(c1)C(=O)N([C@H](C)CO)C[C@@H](C)[C@H](CN(C)S(=O)(=O)c1ccc(F)cc1)O2 | nt | i | 86.4 | i | i | i
CC(C)CSc1nc2c(c(=O)[nH]c(=O)n2C)n1CCc1ccccc1 | i | nt | nt | 71 | i | nt
CCC1(c2ccccc2)NC(=O)N(CC(=O)Nc2ccccc2C(=O)N2CCCCC2)C1=O (stereo not given) | i | i | 35 | i | nt | i
COc1ccc(S(=O)(=O)N[C@H]2CC[C@@H](CCNC(=O)CN3CCOCC3)O[C@H]2CO)cc1 | nt | i | 94 | i | i | i
CO[C@@H]1CN(C)C(=O)c2ccc(NC(=O)C3CCC3)cc2OC[C@H](C)N(Cc2nccs2)C[C@H]1C | nt | i | 27 | i | nt | i
COc1cccc(-c2ccc(C3[C@@H]4CN(C(=O)Nc5ccccc5F)C[C@H]3N4)cc2)c1 (stereo not given in full) | nt | nt | 32! | i | i | i
O=C(C[C@@H]1C[C@@H]2c3cc(NC(=O)c4ccc5c(c4)OCO5)ccc3O[C@@H]2[C@H](CO)O1)NCc1cc(F)ccc1F | nt | i | i | i | i | i
C[C@@H]1CN([C@H](C)CO)S(=O)(=O)c2ccc(C#CC(C)(C)O)cc2O[C@H]1CN(C)C | nt | i | i | i | i | i
COCCOC(=O)N1C(=O)[C@@]2(c3cc(C#CC4(O)CCCCCC4)ccc31)[C@H](c1ccc(OCCO)cc1)N1[C@H](c3ccccc3)[C@H](c3ccccc3)OC(=O)[C@H]1[C@@H]2C(N)=O | nt | i | 69 | nt | i | nt
Cc1noc(C)c1NC(=O)N(C)C[C@@H]1Oc2ccc(NS(=O)(=O)c3cccs3)cc2C(=O)N([C@H](C)CO)C[C@@H]1C | nt | i | i | i | i | i
CCCOc1ccc(C(=O)Nc2ccc(S(=O)(=O)Nc3onc(C)c3C)cc2)cc1 | i | i | i | i | i | i
CCOc1ccc(/C=N/NC(=O)c2cc(-c3cccn3C)n[nH]2)cc1 | i | i | i | i | i | -26.1
COc1ccc(/C=C2\SC(=S)N(CCCC(=O)N3CCOCC3)C2=O)cc1 | nt | i | i | i | nt | i
O=C(CCN1C(=O)/C(=C\c2ccccc2F)SC1=S)N1CCOCC1 | i | i | i | 41.8 | i | i
CNC(=O)C[C@@H]1CC[C@@H]2[C@@H](COc3ccc(NC(=O)C(C)C)cc3C(=O)N2C)O1 | nt | nt | nt | i | i | i
C[C@@H](NC(=O)C[C@@H]1CC[C@H](NC(=O)C2CCC2)[C@@H](CO)O1)c1ccccc1 | nt | i | i | i | i | i
C[C@H]1CN([C@@H](C)CO)C(=O)Cc2cc(NC(=O)Cc3ccccc3)ccc2O[C@@H]1CN(C)Cc1ccncc1 | nt | i | 23 | i | i | i
SMILES | CaV13 FRET inh | ERAP1 inh | DENV2 CPE rescue | GSIS activator | PGC1a acetyl inh | rRNA inh HTS
Cc1noc(C)c1NC(=O)Nc1cccc2c1O[C@@H](CN(C)C(=O)Nc1ccc3c(c1)OCO3)[C@@H](C)CN([C@@H](C)CO)C2=O | nt | i | i | i | i | i
CCOc1ccc(OCC)c(NC(=O)CSc2nc3c(c(=O)n(C)c(=O)n3C)n2C(C)C)c1 | i | i | i | i | i | -27.4
CCN1C(=O)N[C@@H](CCc2ccccc2)[C@H](C(=O)OC)[C@H]1C | i | nt | i | i | nt | i
CC1Sc2ccc(C(=O)Nc3ccc(S(=O)(=O)N(C)C)cc3)cc2NC1=O (stereo not given) | i | i | i | i | i | i
CN(C)CC(=O)N[C@H]1CC[C@@H](CCNC(=O)C2CCCC2)O[C@H]1CO | nt | i | i | i | i | i
Cc1nc2ccc(C(=O)NC(C)(C)C)cn2c1N(C)C(=O)CCc1ccccc1 | i | i | 35 | nt | nt | i
COCCn1c(SCC(=O)Nc2cccnc2Cl)nc2ccccc21 | i | i | i | i | i | i
Cc1nn(-c2ccccc2)c(Cl)c1/C=N/O | i | i | i | i | nt | i
CCCCC#Cc1ccc(C(=O)NNC(=O)Nc2cc(Cl)cc(Cl)c2)o1 | i | i | i | i | nt | -40
C[C@@H]1CN([C@@H](C)CO)C(=O)c2cc(C3=CCCC3)cnc2O[C@H]1CN(C)C(=O)c1ccc2c(c1)OCO2 | nt | i | i | i | i | i
CC(C)[C@@H]1C(=O)N[C@@H](c2ccccc2)CC=CC[C@@H](C)Oc2ccccc2C(=O)N1C (mixture of isomers) | nt | nt | nt | i | nt | i
CC[C@H](C)[C@H](NC(N)=O)C(=O)Nc1ccc(S(=O)(=O)NC(C)C)cc1 | i | nt | i | i | i | -22
Cc1ccc(S(=O)(=O)Nc2ccc3c(c2)C(=O)N([C@H](C)CO)C[C@H](C)[C@H](CN(C)C(=O)CCCN(C)C)OCCCC[C@H](C)O3)cc1 | nt | i | i | i | i | i
C[C@H](CO)N1C[C@H](C)[C@H](CN(C)C(=O)C2CCC2)Oc2ncc(C#Cc3ccccc3F)cc2C1=O | nt | i | i | i | i | i
Cc1ccccc1S(=O)(=O)N1CCCCN2[C@H](CO)[C@H](c3ccc(-c4cncnc4)cc3)[C@@H]2C1 | nt | i | 36 | i | i | i
N#CCCn1nc(Cc2cccc3ccccc23)c(C#N)c1N | i | i | ? | i | nt | i
CC(=O)Nc1ccc(-c2ccnc3c2CC(C)(C(=O)Nc2cccc(C(F)(F)F)c2)O3)cc1 (stereo not given) | i | i | i | i | nt | i
Cc1ccc(OCC(=O)NC2CCSc3ccccc32)cc1 (stereo not given) | i | i | 26 | i | nt | i
Cc1ccc(/C=C/C(=O)c2ccccc2)cc1 | i | nt | nt | i | i | nt
COc1ccc(C2=NN(C(=O)CN3CCCCC3)C(c3ccc(C)cc3)C2)cc1 (stereo not given) | i | i | i | i | i | i
COc1ccc2c3c(n(C)c2c1)[C@@H](CO)N(C(C)=O)CC31CN(C(=O)C2CC2)C1 | nt | nt | i | i | i | i
Brc1ccc(CSc2nnc(-c3ccco3)o2)cc1 | nt | i | i | i | nt | -22.0
Cc1cc(C(=O)Nc2sc3c(c2C#N)CCCC3)no1 | i | i | i | i | i | -31
O=C(C[C@H]1CC[C@@H]2[C@H](COC[C@@H](O)CN2S(=O)(=O)c2ccc(F)cc2)O1)N[C@H]1CCN(Cc2ccccc2)C1 | nt | i | i | i | i | i
